Measurements as given in PubChem BioAssay AID602405 (Broad Institute, 2012).
About 350 (0.097%) of roughly 360,000 compounds were called active. The list comes from a sample in which actives are over-represented; it also holds similar structures and randomly drawn compounds. Values without a mark were called inactive. Rule as the data show it: active = inhibition above about 16% (passing the limit was not always enough); inconclusive = no clear call, values can overlap the other calls; inactive = below that.

These compounds were tested on UDP-N-acetylbacillosamine N-acetyltransferase PglD (Campylobacter jejuni) (assay: C. jejuni PglD acetyltransferase inhibitors, primary screen, biochemical, DTNB colorimetric, single point (AID 602405)). Conditions: purified PglD enzyme, DTNB colorimetric CoA detection; at 12.5 µM; hits give high values.

**Q.** With `Cc1csc(SCC(=O)Nc2ccc(C)c(S(=O)(=O)N(C)C)c2)n1` as the compound, how does the inhibition read?
**A.** 3.71%

**Q.** With `C[C@@H]1CN([C@@H](C)CO)C(=O)c2cc(NS(C)(=O)=O)ccc2O[C@@H](C)CCCCO[C@@H]1CN(C)C(=O)c1ccccc1` as the compound, how does the inhibition read?
**A.** 2.15%

**Q.** For `CSCCC(NC(=O)c1ccccc1)C(=O)N1CCCCCCC1` (stereo not given), which inhibition is on record?
**A.** 6.24%

**Q.** Which inhibition does the source give for `COc1ccc(S(=O)(=O)N[C@@H]2CC[C@H](CC(=O)N3CCc4ccccc4C3)O[C@H]2CO)cc1` here?
**A.** -0.563%

**Q.** For `CCCC(=O)Nc1ccc2c(c1)C(=O)N(C)[C@H]1CC[C@@H](CC(=O)NCc3cccc(F)c3)O[C@H]1CO2`, which inhibition is on record?
**A.** 0.49%

**Q.** For `Cc1ccc(S(=O)(=O)NCCC(=O)NCc2ccc(Cl)cc2)cc1C`, which inhibition is on record?
**A.** -81.7%

**Q.** Which inhibition does the source give for `O=C(NNC(=O)c1ccco1)Nc1ccccc1` here?
**A.** 3.41%

**Q.** For `COCC(=O)Nc1ccc2c(c1)C(=O)N(C)[C@H]1CC[C@@H](CC(=O)Nc3cn(C)nc3C)O[C@@H]1CO2`, which inhibition is on record?
**A.** 2.19%

**Q.** `O=C(Nc1ccccc1F)N1C[C@H]2[C@@H](c3ccccc31)[C@@H](CO)N2C(=O)Cc1cccnc1` was tested. Which inhibition did it give?
**A.** 5.55%

**Q.** Which inhibition does the source give for `COc1ccc(CNC(=O)CN2C(=O)c3ccccc3S2(=O)=O)cc1` here?
**A.** -2.12%

**Q.** For `C[C@H](CO)N1C[C@H](C)[C@H](CN(C)S(=O)(=O)c2cn(C)cn2)OCCCC[C@H](C)Oc2ccc(N(C)C)cc2C1=O`, which inhibition is on record?
**A.** -2.91%

**Q.** `CN(C)Cc1cn(CC[C@H]2CC[C@H](NC(=O)Nc3ccccc3F)[C@@H](CO)O2)nn1` was tested. Which inhibition did it give?
**A.** -0.499%

**Q.** Which inhibition does the source give for `CCCC#Cc1ccc([C@H]2[C@@H](CO)N(C(=O)C3CC3)[C@H]2C#N)cc1` here?
**A.** 0.491%

**Q.** How did the inhibition turn out when `CC(C)CCNC(=O)c1ccc2c(Cl)c3c(nc2c1)CCC3` was run?
**A.** 58.9% (active)

**Q.** With `COc1ccc(NC(=O)Nc2cccc3c2O[C@H](CN(C)C(=O)Nc2cccc4ccccc24)[C@H](C)CN([C@H](C)CO)C3=O)cc1` as the compound, how does the inhibition read?
**A.** 2.27%

**Q.** `COc1cccc(S(=O)(=O)N[C@H]2C=C[C@H](CC(=O)NC3Cc4ccccc4C3)O[C@@H]2CO)c1` was tested. Which inhibition did it give?
**A.** -1.14%

**Q.** How did the inhibition turn out when `CC(C)CNS(=O)(=O)c1ccc(CCC(=O)NCc2ccc(Cl)cc2)cc1` was run?
**A.** 0.729%

**Q.** How did the inhibition turn out when `CCOc1ccc(NC(=O)CCNC(=O)c2ccc(Br)cc2)cc1` was run?
**A.** 1.93%

**Q.** How did the inhibition turn out when `COC(=O)C[C@@H]1C[C@H]2c3cc(NC(=O)CN(C)C)ccc3O[C@H]2[C@H](CO)O1` was run?
**A.** 1.44%

**Q.** How did the inhibition turn out when `COc1cccc(S(=O)(=O)N[C@@H]2C=C[C@H](CC(=O)NC3CCC3)O[C@H]2CO)c1` was run?
**A.** -3.06%

**Q.** For `COc1cccc(CNC(=O)C[C@H]2CC[C@@H](NC(C)=O)[C@@H](CO)O2)c1`, which inhibition is on record?
**A.** -2.55%

**Q.** For `O=C(NCc1ccncc1)C1CCN(C(=O)c2cccc(Cl)c2)CC1`, which inhibition is on record?
**A.** 22.3% (active)

**Q.** With `CC(=O)Nc1ccc(OC(=O)COc2ccc(Br)cc2)cc1` as the compound, how does the inhibition read?
**A.** 83.3% (active)

**Q.** With `COCC(=O)Nc1ccc2c(c1)OC[C@H](C)N(C)C[C@@H](C)[C@@H](OC)CN(C)C2=O` as the compound, how does the inhibition read?
**A.** -0.767%

**Q.** With `O=C(NCCc1ccc(Cl)cc1)C1CCCN1C(=O)NCc1ccccc1` (stereo not given) as the compound, how does the inhibition read?
**A.** 1.86%

**Q.** Which inhibition does the source give for `C[C@@H]1CN([C@@H](C)CO)C(=O)Cc2cc(NS(=O)(=O)c3ccc(Cl)cc3)ccc2O[C@H]1CN(C)Cc1ccc(C(F)(F)F)cc1` here?
**A.** 3.04%

**Q.** Which inhibition does the source give for `COc1cccc(-c2ccc3c(c2)O[C@H](CN(C)Cc2ccncc2)[C@H](C)CN([C@H](C)CO)S3(=O)=O)c1` here?
**A.** -0.814%

**Q.** For `CC(C)C#Cc1ccc([C@@H]2[C@H]3CN(C(=O)NC(C)C)CCCCN3[C@H]2CO)cc1`, which inhibition is on record?
**A.** 1.97%

**Q.** Which inhibition does the source give for `COc1cccc(S(=O)(=O)N2CCCCN3[C@H](CO)[C@H](c4ccc(-c5ccncc5)cc4)[C@H]3C2)c1` here?
**A.** 2.87%

**Q.** How did the inhibition turn out when `CC(C)CN(C[C@@H]1N[C@@H](CO)[C@H]1c1ccccc1)C(=O)CN(C)C` was run?
**A.** 5.57%

**Q.** Which inhibition does the source give for `CN(C)CC#Cc1ccc([C@H]2[C@H](CO)N3CCCCN(CC4CC4)C[C@@H]23)cc1` here?
**A.** 0.034%

**Q.** `CCCNC(=O)[C@H]1[C@H](CO)[C@H]2Cn3c(ccc(C4=CCCC4)c3=O)[C@H]2N1C(=O)CC1CC1` was tested. Which inhibition did it give?
**A.** 0.913%

**Q.** With `CN1C(=O)c2cc(NC(=O)C3CCCCC3)ccc2OC[C@H]2O[C@@H](CC(=O)NC3CCCC3)CC[C@@H]21` as the compound, how does the inhibition read?
**A.** -4.23%

**Q.** `CNC(=O)C[C@@H]1CC[C@@H]2[C@H](COC[C@@H](O)CN2S(=O)(=O)c2ccccc2Cl)O1` was tested. Which inhibition did it give?
**A.** 1.56%

**Q.** How did the inhibition turn out when `C[C@@H]1CN([C@@H](C)CO)C(=O)c2cc(N(C)C)ccc2O[C@@H](C)CCCCO[C@H]1CN(C)C(=O)CCCN(C)C` was run?
**A.** 2.35%

**Q.** How did the inhibition turn out when `C[C@@H]1CN([C@@H](C)CO)C(=O)c2cc(C3=CCCCC3)cnc2O[C@H]1CN(C)CC1CCOCC1` was run?
**A.** 4.78%

**Q.** `CCC(=O)Nc1ccc2c(c1)C(=O)N(C)C[C@@H](OC)[C@@H](C)CN(Cc1ccccc1F)[C@H](C)CO2` was tested. Which inhibition did it give?
**A.** 2.28%

**Q.** For `O=C1c2ccccc2S(=O)(=O)N1Cc1c(F)cccc1Cl`, which inhibition is on record?
**A.** -4.6%

**Q.** With `CN1C(=O)c2cc(NC(=O)c3cccc(F)c3)ccc2OC[C@@H]2O[C@H](CC(=O)N3CCc4ccccc4C3)CC[C@@H]21` as the compound, how does the inhibition read?
**A.** -1.96%

**Q.** Which inhibition does the source give for `COc1ccc(CNC(=O)C[C@H]2CC[C@@H]3[C@H](COc4ccc(NC(=O)C5CC5)cc4C(=O)N3C)O2)cc1` here?
**A.** -0.548%

**Q.** `CC(C)CCC(C)NC(=O)c1ccc2nccnc2c1` (stereo not given) was tested. Which inhibition did it give?
**A.** -0.116%

**Q.** With `CCOc1ccc(OCc2ccc(C(=O)N(C)c3ccccc3)o2)cc1` as the compound, how does the inhibition read?
**A.** 27.6% (active)

**Q.** Which inhibition does the source give for `CCCNC(=O)Nc1ccc2c(c1)C(=O)N(C)C[C@H](OC)[C@H](C)CN[C@@H](C)CO2` here?
**A.** 1.64%

**Q.** Which inhibition does the source give for `O=C(NC[C@@H]1[C@H](c2ccccc2)[C@H](CO)N1CC1CCCC1)c1cccnc1` here?
**A.** 1.03%

**Q.** With `Cc1noc(C)c1NC(=O)N(C)C[C@@H]1Oc2ccc(NS(C)(=O)=O)cc2C(=O)N([C@H](C)CO)C[C@@H]1C` as the compound, how does the inhibition read?
**A.** -1.3%

**Q.** For `COc1ccc(S(=O)(=O)Nc2cccc3c2O[C@@H](CN(C)C(=O)NC(C)C)[C@H](C)CN([C@@H](C)CO)C3=O)cc1`, which inhibition is on record?
**A.** 3.51%

**Q.** For `CC(C)NC(=O)Nc1ccc2c(c1)C(=O)N([C@H](C)CO)C[C@@H](C)[C@@H](CN(C)S(=O)(=O)c1cccs1)OCCCC[C@@H](C)O2`, which inhibition is on record?
**A.** -0.385%

**Q.** `C/C=C/c1ccc2c(c1)O[C@H](CN(C)C(C)=O)[C@H](C)CN([C@H](C)CO)S2(=O)=O` was tested. Which inhibition did it give?
**A.** -0.698%

**Q.** `CC=Cc1ccc2n(c1=O)C[C@@H]1[C@@H](CO)[C@H](C(=O)N3CCCCC3)[C@H]2N1C(=O)C1CCC1` (mixture of isomers) was tested. Which inhibition did it give?
**A.** 2.61%

**Q.** With `CCCC(=O)Nc1ccc(C(=O)NCCCn2ccnc2)cc1` as the compound, how does the inhibition read?
**A.** -0.628%

**Q.** How did the inhibition turn out when `C[C@H](CO)N1C[C@H](C)[C@H](CN(C)Cc2ccc(C(=O)Nc3ccccc3N)cc2)Oc2c(NC(=O)Nc3ccccc3)cccc2C1=O` was run?
**A.** 1.92%

**Q.** With `COc1ccc(NC(=O)Nc2ccc3c(c2)C(=O)N([C@@H](C)CO)C[C@H](C)[C@H](CN(C)C(=O)Nc2ccccc2)OCCCC[C@@H](C)O3)cc1` as the compound, how does the inhibition read?
**A.** 1.95%

**Q.** For `C[C@@H]1CN([C@H](C)CO)C(=O)Cc2cc(NC(=O)C3CCCCC3)ccc2O[C@@H]1CN(C)S(C)(=O)=O`, which inhibition is on record?
**A.** 56.5%

**Q.** For `OC[C@@H]1Nc2ccc(-c3cccc(F)c3)cc2[C@H]2[C@@H]1CCN2Cc1ccncc1`, which inhibition is on record?
**A.** -3.81%

**Q.** `O=C(C[C@@H]1CC[C@@H](NC(=O)C2CC2)[C@H](CO)O1)NCc1ccncc1` was tested. Which inhibition did it give?
**A.** -0.635%

**Q.** `CC(=O)Nc1ccc(NC(=O)CCCNC(=O)c2ccc(Cl)cc2)cc1` was tested. Which inhibition did it give?
**A.** -4.6%

**Q.** How did the inhibition turn out when `O=C(c1ccccc1)N1C[C@H]2[C@@H](c3ccccc31)[C@H](CO)N2Cc1ccccc1F` was run?
**A.** -1.39%

**Q.** Which inhibition does the source give for `C[C@H]1CN([C@@H](C)CO)C(=O)c2cc(NC(=O)Cn3cnnn3)ccc2O[C@H]1CN(C)S(C)(=O)=O` here?
**A.** -4.84%

**Q.** Which inhibition does the source give for `CC(C)NC(=O)N[C@H]1C=C[C@H](CC(=O)NCCN2CCCC2)O[C@@H]1CO` here?
**A.** 0.57%

**Q.** For `CC(NC(=O)c1ccc(Cl)cc1)C(=O)N1CCCCC1` (stereo not given), which inhibition is on record?
**A.** 24% (active)

**Q.** Which inhibition does the source give for `CC(C)CC#Cc1cnc2c(c1)C(=O)N([C@H](C)CO)C[C@H](C)[C@@H](CN(C)C(=O)Cc1cccnc1)O2` here?
**A.** -1.63%

**Q.** For `CCCOc1ccc(F)cc1-c1cc(C(=O)NCc2ccc(F)cc2)[nH]n1`, which inhibition is on record?
**A.** 4.69%

**Q.** With `COc1ccc(NC(=O)N(C)C[C@H]2OCCCC[C@@H](C)Oc3ccc(NC(=O)NC4CCCCC4)cc3C(=O)N([C@@H](C)CO)C[C@H]2C)cc1` as the compound, how does the inhibition read?
**A.** 4.17%

**Q.** `O=C(CNC(=O)c1ccco1)NNC(=O)c1ccc(Br)cc1` was tested. Which inhibition did it give?
**A.** 2.58%

**Q.** Which inhibition does the source give for `CCCOc1ccc(F)cc1-c1cc(C(=O)Nc2ccc(F)c(Cl)c2)[nH]n1` here?
**A.** -24.9%
